Rab9 prom act: activators of Rab9 promoter | Huh7 Rab9 promoter-luciferase reporter, luminescence, 24 h | Potency, µM (titrated, usually from 9.22 µM), for the others: at the top dose activation, negative = inhibition, actives largely listed as activators | hit rate 2.8% among 320,000; note: % of control where 0% means no effect; nearly all actives have a fitted effect of over 60% in size
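Rab9 promoter-driven luciferase in stably transfected Huh7 cells; 1500 cells/well rested 2 h, exposed to compound in DMSO for 24 h at 37 °C, 5% CO2. Luminescence read 10 min after adding luciferase reagent at ambient temperature.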
SMN2 splice enh: SMN2 splice variant enhancement. HEK293 SMN2-luciferase splicing reporter, luminescence, 30-36 h. Potency, µM (top dose mostly 46.1 µM), inactives show top-dose activity change, positive = activation, usual class: activators. hit rate 2.8% among 210,000. AID 1458; note: % of control where 0% means no effect; nearly all actives have a fitted effect of over 55% in size
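HEK293 cells carry an SMN2 minigene-luciferase reporter in which exon 7 inclusion puts luciferase in frame. Cells were seeded at 2000 cells/well, attached for 10-12 hours, then exposed to compounds for 30-36 hours at 37C before ONE-Glo luminescence.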
ELG1 genotoxic: inducers of genotoxicity in HEK293T ELG1-luciferase cells. HEK293T ELG1-luciferase reporter, luminescence, 16 h. Potency, µM (doses to about 46 µM), for the others: at the top dose activity change, positive = activation, usual class: activators. hit rate 1.3% among 330,000; note: % of control where 0% means no effect; nearly all actives have a fitted effect of over 60% in size
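After overnight (16 hr) compound treatment at 37 °C, ELG1-luciferase HEK293T cells were lysed with ONE-Glo; luminescence quantified 30 min later at room temperature.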
FLuc counter: counter-screen for miR-21 project: firefly luciferase inhibitors or activators; P08659; purified FLuc, Km substrates, luminescence inhibition; Potency, µM (series often up to 57.5 µM), for inactives: at the highest dose activity change, negative = inhibition, usual class: inhibitors; hit rate 6.9% among 360,000;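 note: plate controls were vehicle for no effect and reference inhibitor for full effect; nearly all actives have a fitted effect of over 55% in size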
Target sequence (P08659 whole entry, looked up): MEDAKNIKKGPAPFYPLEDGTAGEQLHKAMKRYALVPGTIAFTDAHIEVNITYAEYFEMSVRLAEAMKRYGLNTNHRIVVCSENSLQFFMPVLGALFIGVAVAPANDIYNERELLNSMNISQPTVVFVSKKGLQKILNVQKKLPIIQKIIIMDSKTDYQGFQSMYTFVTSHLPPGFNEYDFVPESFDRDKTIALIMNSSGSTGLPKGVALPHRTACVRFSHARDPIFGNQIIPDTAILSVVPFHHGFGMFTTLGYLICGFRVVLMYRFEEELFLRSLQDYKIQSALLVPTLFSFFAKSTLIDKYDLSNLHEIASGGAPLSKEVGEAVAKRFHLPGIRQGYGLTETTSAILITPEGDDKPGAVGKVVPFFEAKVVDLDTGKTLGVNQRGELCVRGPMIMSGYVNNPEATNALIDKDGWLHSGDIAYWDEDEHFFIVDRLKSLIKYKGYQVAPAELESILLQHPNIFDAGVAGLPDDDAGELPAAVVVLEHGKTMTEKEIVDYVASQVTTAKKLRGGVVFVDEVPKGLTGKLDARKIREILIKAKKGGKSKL
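Purified P. pyralis luciferase, 10 nM final, with Km-level 10 uM D-luciferin and 10 uM ATP in 50 mM Tris acetate pH 7.5, 10 mM Mg acetate, 0.01% Tween-20, 0.05% BSA; 6-point qHTS titration about 60 µM downward; luminescence read.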
NPC1 prom act: NPC1 promoter activation | Huh7 NPC1 promoter luciferase reporter, 24 h | Potency, µM (series often up to 9.22 µM), for inactives: at the top dose activation, most hits filed as activators | hit rate 2.4% among 320,000; note: % of control where 0% means no effect; nearly all actives have a fitted effect of over 60% in size
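Cells: Huh7 expressing luciferase under the NPC1 promoter, 1500/well. Seeded 2 h, compound added, incubated 24 h at 37 °C. Luciferase reagent, 10 min ambient, then luminescence.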
An asterisk follows results filed as active; ? = inconclusive; nt = not tested or not shown; [ ] = remark or other dose. In the library only some 7.4% were active in any assay of this set; here they are far more common. Calls come from the whole dose curve; as a rule, active = well fitted curve in the direction sought with a large enough effect; inconclusive = small, poorly fitted or top-dose-only effect, or another doubt; inactive = no such curve, though single readings can be large; an effect the other way counts as inactive or inconclusive. Potency is the fitted concentration of half-maximal effect.

SMILES	Rab9 prom act	SMN2 splice enh	ELG1 genotoxic	FLuc counter	NPC1 prom act
COc1ccc(C(=O)NC(=S)N2CC(C)OC(C)C2)cc1OC (stereo unspecified)	-2%	-2%	0%	2%	2%
COc1ccc(/C=C2\Oc3cc(OCC(=O)N4CCC[C@H]4C(=O)O)ccc3C2=O)cc1OC	-3%	nt	-1%	1.3µM*	-2%
CN=c1scc(C)n1/N=C/c1cc(Br)c(O)c(Br)c1	-2%	-15%	0%	11µM*	-4%
O=C(Nc1ccccc1)C(Cc1ccccc1)N1Cc2ccccc2C1=O (stereo unspecified)	nt	nt	nt	-2%	nt
O=C(c1cc(-c2ccc(F)cc2)nc2ccccc12)N1CCN(C2CCS(=O)(=O)C2)CC1 (stereo unspecified)	19%	nt	0%	9.5µM*	9%
c1ccc(OCCn2c(COc3ccccc3)nc3ccccc32)cc1	nt	-2%	nt	?	nt
COc1cc(OC)cc(C(=O)Nc2cccc(-c3cn4ccsc4n3)c2)c1	nt	nt	nt	6µM*	nt
COc1ccc(-c2noc(COc3ccccc3OC)n2)cc1OC	3%	12%	?	?	13%
Cc1ccc(C(=O)/C=C/C(=O)O)cc1	1%	-23%	0%	?	4%
O=C(CC1C(=O)NCCN1CC1CCCCC1)NCc1cc(F)ccc1F (stereo unspecified)	1%	nt	0%	-1%	-7%
O=C(CSc1ccccc1C(=O)O)c1ccc(Cl)cc1	4µM*	nt	?	11µM*	4µM*
CC(C)(C)c1ccc(C(=O)Nc2ccc(Oc3cccnc3)nc2)cc1	-40%	nt	-10%	8.5µM*	-26%
Cc1ccccc1C(=O)O/N=C(\N)c1ccncc1	3.2µM*	nt	?	4.3µM*	?
O=C(Nc1ccccc1)c1ccc(NC(=O)C2CC2)cc1	2.8µM*	nt	21µM*	7.6µM*	1.6µM*
CN(C)CCCn1c2c(c(SCC(=O)Nc3nccs3)nc1=O)CCC2	0%	nt	-12%	0%	3%
Cc1cc(C)c(C(=O)COC(=O)c2cc([N+](=O)[O-])ccc2N2CCOCC2)cc1C	3%	nt	3%	0%	1%
COc1ccc(NC(=S)N2CCC(C(=O)c3ccc(C)cc3)CC2)cc1	-6%	nt	-3%	?	1%
CC(=O)Nc1ccc(C2C(=O)c3ccccc3C2=O)cc1	?	nt	23µM*	2.1µM*	?
Cc1ccc(C2C(=O)c3ccccc3C2=O)cc1	23%	nt	4%	17µM*	12%
O=C(c1cccc(NS(=O)(=O)c2cccc([N+](=O)[O-])c2)c1)N1CCOCC1	-4%	12%	-5%	-3%	2%
COc1ccc(-c2nc3ncccn3c2Br)cc1	2.5µM*	nt	?	15µM*	?
Cc1nc(-c2ccc(Cl)cc2)sc1C1(C)CC(c2cccc(F)c2)=NO1 (stereo unspecified)	-4%	nt	14%	24µM*	14%
CCCc1nnc(NC(=S)Nc2ccccc2)s1	2.5µM*	?	?	?	?
Cc1nn(-c2ccc(N3CCOCC3)nn2)c(C)c1CCC(=O)Nc1ccccc1	11%	nt	3%	?	13%
O=[N+]([O-])c1ccc2nc(C(O)C(O)c3nc4ccc([N+](=O)[O-])cc4[nH]3)[nH]c2c1 (stereo unspecified)	-3%	nt	0%	-9%	2%
SMILES	Rab9 prom act	SMN2 splice enh	ELG1 genotoxic	FLuc counter	NPC1 prom act
CCCc1nnc(-c2ccc(OC)cc2)o1	16%	-18%	16%	?	16%
CNC(=S)SCCOc1ccccc1	10%	nt	1%	15µM*	2%
CCOC(=O)N1CCN(C(=O)CSCc2ccc(Cl)cc2)CC1	-2%	8%	-1%	6%	-4%
COc1ccc(-c2nc(C)c(CCNC(=O)c3cccs3)s2)cc1	nt	nt	nt	27µM*	nt
O=C(O)c1ccc(NC(=O)c2cccc(C(=O)Nc3ccc(C(=O)O)cc3)c2)cc1	3%	nt	0%	-15%	-4%
CC(=O)N1CCCc2cc(S(=O)(=O)N3CCCC(C(=O)Nc4ccc(F)cc4F)C3)ccc21 (stereo unspecified)	nt	nt	nt	-6%	nt
CCCCC(=O)N(C)C	nt	-7%	nt	nt	nt
Oc1c(Cl)cc(Cl)cc1/C=C/c1ccc2cccc(O)c2n1	-32%	-20%	-15%	?	-35%
CC1CCCN(Cc2c(O)ccc3c(=O)c(Oc4ccccc4Cl)c(C(F)(F)F)oc23)C1 (stereo unspecified)	nt	3%	nt	9%	nt
Cc1ccc(C)c(Cn2nnc(C(=O)Nc3ccc4c(c3)OCCO4)c2N)c1	?	nt	4%	?	?
Cc1cccc(-c2cc(C(=O)NCc3ccccn3)c3ccccc3n2)c1	17%	12%	-2%	8.5µM*	9%
CCN(Cc1ccncc1)C(=O)c1cc(COc2ccc(F)cc2Cl)on1	11%	nt	-4%	0%	2%
S=C(c1ccc(-c2cccc(Cl)c2)o1)N1CCCCC1	2.5µM*	11µM*	?	2.7µM*	3.5µM*
CN(C)c1ccc(NC(=O)Nc2csc3ccccc23)cc1	?	nt	?	2.7µM*	30%
O=C(N/N=C/c1cccnc1)c1ccccc1	11%	nt	10%	?	16%
COc1cc(-c2nc(-c3cccc(Cl)c3)c(-c3ccccc3)[nH]2)cc(OC)c1OC	nt	9%	nt	6%	nt
Cc1nc(-c2ccc3c(c2)OCCCO3)cs1	1.6µM*	nt	?	7.6µM*	1.8µM*
CCc1ccc(-c2cn3nc(-c4ccccc4)cnc3n2)cc1	2µM*	nt	12%	-19%	?
O=C(NNc1nc2ccccc2s1)Nc1ccc(F)cc1	3.2µM*	nt	?	?	4µM*
O=C(N/N=C/c1ccc(OCC(=O)N2CCCCC2)cc1)c1ccccc1O	12%	2%	1%	15µM*	13%
CC(C)(C)c1ccc(C(=O)COC(=O)CN2C(=O)NC3(CCCC3)C2=O)cc1	0%	nt	5%	8.5µM*	-3%
O=C(OCC(=O)N1CCCc2ccccc21)c1ccccc1[N+](=O)[O-]	?	nt	?	15µM*	?
CCc1nnc(NC(=O)CSc2nc3ccc(OC)cc3[nH]2)s1	2%	-3%	2%	?	-2%
CC(C)(C)NS(=O)(=O)c1ccc(C(=O)Nc2ccc3c(c2)OCO3)cc1	5%	nt	16%	?	7%
O=C(OCc1cnc(Cl)s1)c1ccccc1Cl	8%	6%	1%	?	-3%
Cc1c(-c2cc(C(=O)O)c3ccccc3n2)cnn1C	-1%	13%	-4%	-19%	-4%
O=C(NNC(=O)c1ccc(NC(=O)C2CC2)cc1)c1ccc(F)cc1	-1%	nt	11%	2%	1%
CCOC(=O)N1CCc2c(sc3c2c(=O)n(-c2ccc(Cl)cc2)c(=O)n3Cc2cccc(OC)c2)C1	nt	-1%	nt	-4%	nt
O=C(c1ccc2c(c1)OCCO2)N(Cc1cccnc1)c1nc2c(F)cccc2s1	nt	nt	nt	17µM*	nt

Screens as filed in PubChem.
